Results from PubChem BioAssay AID777 (Sanford-Burnham Center for Chemical Genomics, 2007).
In all, about 96,000 compounds went through this assay and about 19,000 (20%) were called active.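 Rule for the calls: active = blocking of liver enzyme CYP2C9 beyond about 50% at 5 µM (limit read from the data); inactive = the rest.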 These entries were drawn from the full list.

Target: Cytochrome P450 2C9 (Homo sapiens) (UniProt P11712)
Assay: blockers of cytochrome P450 2C9 activity – biochemical, luminescence, ADME assay, primary screen (AID 777)
Conditions: CYP2C9 Supersomes, luciferin-H conversion, at 5 µM, hits give high values

Sequence of Cytochrome P450 2C9 (Homo sapiens) (P11712 whole entry, looked up): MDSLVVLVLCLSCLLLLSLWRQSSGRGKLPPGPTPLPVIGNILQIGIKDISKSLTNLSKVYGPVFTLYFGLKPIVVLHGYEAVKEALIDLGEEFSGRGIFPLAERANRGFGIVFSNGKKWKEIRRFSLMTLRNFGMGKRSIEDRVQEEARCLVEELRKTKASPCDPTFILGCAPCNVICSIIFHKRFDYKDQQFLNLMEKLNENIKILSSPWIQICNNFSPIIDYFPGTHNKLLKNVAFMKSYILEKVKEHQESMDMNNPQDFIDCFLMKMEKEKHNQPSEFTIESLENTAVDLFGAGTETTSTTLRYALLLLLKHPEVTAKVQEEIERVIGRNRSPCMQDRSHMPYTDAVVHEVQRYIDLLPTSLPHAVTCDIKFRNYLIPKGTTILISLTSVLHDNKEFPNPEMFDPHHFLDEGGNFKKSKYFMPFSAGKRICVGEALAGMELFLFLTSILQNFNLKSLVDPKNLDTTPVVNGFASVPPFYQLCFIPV

Row | SMILES | inhibition
1 | CC(C)c1ccc(NC(=O)CCN2C(=O)c3ccc([N+](=O)[O-])cc3C2=O)cc1 | 14.3% (inactive)
2 | CC(=O)c1cc(NC(=O)c2ccccc2)c(=O)oc1/C=C/N(C)C | 46.8% (inactive)
3 | O=C(CCn1c(=O)[nH]c2ccccc2c1=O)NCCCN1CCN(c2cccc(Cl)c2)CC1 | 29.1% (inactive)
4 | CC(=O)N1CCN(C(=O)c2cccc(S(=O)(=O)Nc3ccc(C)cc3)c2)CC1 | 0.3% (inactive)
5 | CC(=O)c1ccc(NC(=O)N[C@@H](Cc2ccccc2)C(=O)O)cc1 | 4.2% (inactive)
6 | CCC1(C)Cc2c(sc3nnn(CC(=O)Nc4ccc(Cl)cc4)c(=O)c23)CO1 (stereo not drawn) | 49.3% (inactive)
7 | CN1C2CCC1/C(=C\c1ccccc1Cl)C(=O)/C2=C\c1ccccc1Cl | -79.2% (inactive)
8 | CCN(CC)c1ccc(C2C3CCCCC3(O)CCN2CC(=O)Nc2ccccc2)cc1 (stereo not drawn) | 1.4% (inactive)
9 | COc1ccc(N2CCN(C(c3cc4ccc(C)cc4[nH]c3=O)c3nnnn3C3CCCC3)CC2)cc1 (stereo not drawn) | 75.7% (active)
10 | O=C1OC(NC(=O)c2ccccc2)C(N2CCOCC2)=C1Cl (stereo not drawn) | -6.9% (inactive)
11 | COc1ccc(C(C(O)C(=O)c2c[nH]c3ccccc23)N2CCN(c3ccccc3)CC2)cc1 (stereo not drawn) | 26.9% (inactive)
12 | COC(=O)C(C)N(C#N)c1nc(C)nc(C)n1 (stereo not drawn) | -136% (inactive)
13 | NC(CSC12CC3CC(CC(C3)C1)C2)C(=O)O (stereo not drawn) | 9.2% (inactive)
14 | COc1ccc(-n2c(Cc3cccn3C)nnc2SCC(=O)Nc2cc(C)cc(C)c2)cc1 | 28.5% (inactive)
15 | CCOC(=O)C1=C(C)NC2=C(C(=O)CC(C)(C)C2)C1c1ccsc1 (stereo not drawn) | 39.8% (inactive)
16 | CCC(=O)Nc1ccccc1C(=O)N1CCN(Cc2ccccc2)CC1 | 15.3% (inactive)
17 | O=C(CNC(=O)c1ccccc1)NCC(=O)OCc1ccc(Cl)cc1 | 4.4% (inactive)
18 | COCCCNC(=O)COc1cc(C)c(Cl)c(C)c1 | -73.4% (inactive)
19 | O=S(=O)(CCc1nc2ccccc2o1)c1ccc(Cl)cc1 | -2.3% (inactive)
20 | NC(=O)c1ccsc1NC(=O)c1ccco1 | 61.4% (active)
21 | O=C(O)c1ccccc1-c1ccccc1C(=O)Nc1cccc2ccccc12 | 36% (inactive)
22 | COc1cccc(OC)c1C(=O)Nc1ccc(N2CCCCC2)cc1 | 10.6% (inactive)
23 | CC1CCCN(Cc2nc3c(c(=O)n(C)c(=O)n3C)n2CC(=O)c2ccccc2)C1 (stereo not drawn) | 11.2% (inactive)
24 | CCN(CC)S(=O)(=O)c1ccc(N2CCOCC2)c(C(=O)O)c1 | 19.3% (inactive)
25 | CCOC(=O)C1=C(c2ccccc2)N=C2SCC(=O)N2C1c1ccc(O)c(OC)c1 (stereo not drawn) | 33.1% (inactive)

Row | SMILES | inhibition
26 | CCCOc1ccc(C2NC(=O)NC(c3ccccc3)=C2C(C)=O)cc1OCC (stereo not drawn) | 37.3% (inactive)
27 | COc1ccccc1Nc1nc(N)nc(CN(C)C2CCCCC2)n1 | -18.4% (inactive)
28 | Brc1ccc(/C=N/N2CCN(C3c4ccccc4-c4ccccc43)CC2)s1 | 25.4% (inactive)
29 | COc1ccccc1-c1nnc(SCC(=O)N2CC(C)CC(C)C2)o1 (stereo not drawn) | -292% (inactive)
30 | CCSC1(SCC)N=C(N)C2(C#N)C(c3ccccc3)NC(C)=CC12C#N (stereo not drawn) | 6.1% (inactive)
31 | O=C(CN(c1ccc2c(c1)OCCO2)S(=O)(=O)c1ccccc1)Nc1ccc2c(c1)OCO2 | 92.2% (active)
32 | O=C(CN1CCOCC1)Nc1ccccc1 | 11.4% (inactive)
33 | COc1ccc(C2CC(c3ccc(C)cc3)Nc3ncnn32)cc1 (stereo not drawn) | 65.4% (active)
34 | CC(NCCO)C(=O)C12CC3CC(CC(C3)C1)C2 (stereo not drawn) | -0.7% (inactive)
35 | O=P(c1ccc2c(c1)OCCO2)(N1CCOCC1)N1CCOCC1 | 24.8% (inactive)
36 | Cc1nn(C)c(C)c1S(=O)(=O)N1CCc2ccccc21 | -33.4% (inactive)
37 | CCN(CC(=O)NC1CCS(=O)(=O)C1)c1nc(-c2cccnc2)nc2ccccc12 (stereo not drawn) | 3.9% (inactive)
38 | Cc1ccc(SCCC(=O)OCC(=O)Nc2ncc(Cl)cc2Cl)cc1 | 37.2% (inactive)
39 | CN(CCO)Cc1csc2ccc(Br)cc12 | -22.8% (inactive)
40 | FC(F)(F)c1cc(-c2cccs2)nc(NCc2ccco2)n1 | 60.7% (active)
41 | COc1ccc(C(=O)NC(=S)Nc2ccccc2N2CCN(S(C)(=O)=O)CC2)cc1OC | 54.8% (active)
42 | COc1ccc(C(=O)Nc2ccc3c(c2)OCO3)cc1OC | 1.7% (inactive)
43 | COc1cc(/C=N\NC(=O)C2C(=O)NCC2c2ccccc2)cc(OC)c1O (stereo not drawn) | -9.3% (inactive)
44 | CCOC(=O)c1cc2c(ccn2C)n1CC(=O)N1CCC(C)CC1 | 29.1% (inactive)
45 | CCOC(=O)c1cccc(NC(=O)CN(c2ccc(C)cc2)S(=O)(=O)c2c(C)noc2C)c1 | 65.9% (active)
46 | Cc1ccc(NC(=O)c2cc(-c3ccc(C)o3)nc3ccccc23)nc1 | 3.2% (inactive)
47 | O=C(Nc1ccccc1)c1ccc2nsnc2c1 | 7.6% (inactive)
48 | O=C(c1ccccc1)C(Cn1cncn1)C(Sc1ccccc1)c1ccccc1 (stereo not drawn) | 98.5% (active)
49 | CCCc1[nH]nc2c1C(c1ccc(OC(=O)c3ccco3)cc1)C(C#N)=C(N)O2 (stereo not drawn) | 52% (active)
50 | CCCN(c1ccc(C(C)C)cc1)S(=O)(=O)c1c(C)[nH]c(=O)[nH]c1=O | 21.6% (inactive)

Row | SMILES | inhibition
51 | COc1ccc(F)cc1S(=O)(=O)Nc1ccc2c(c1)OCO2 | 39.7% (inactive)
52 | O=S(=O)(Nc1ccc2nc(-c3ccco3)[nH]c2c1)c1ccccc1 | 85.2% (active)
53 | COc1ccccc1C(=O)Nc1ccc(NC(=O)c2ccco2)c(C)c1 | -177% (inactive)
54 | CCOC(=O)CSc1nnc(CNc2nc(-c3ccccc3)cs2)n1C | -2.1% (inactive)
55 | O=C(Cn1cc(-c2nnnn2-c2ccc(Cl)cc2)c(=O)c2ccccc21)c1ccccc1 | -11.4% (inactive)
56 | Cc1ccc(-c2nc(CS(=O)CC(=O)NC3CCCC3)c(C)o2)cc1 (stereo not drawn) | 53% (active)
57 | COC(=O)c1c(C)c(C)nc(N)c1C#N | -10.8% (inactive)
58 | COCC(=O)Nc1ccc(Br)cc1 | -12.9% (inactive)
59 | CCOCCOC(=O)C1=C(C)N(C)C(=O)NC1c1ccccc1F (stereo not drawn) | -10.9% (inactive)
60 | O=C(O)C1CCCCC1C(=O)Nc1ccc(Cl)cc1 (stereo not drawn) | 9.3% (inactive)
61 | Cc1cnc(NC(=O)C2CCCC2)s1 | 10.7% (inactive)
62 | CCOc1ccccc1NC(=O)c1cc(S(=O)(=O)N2CCC3(CC2)OCCO3)ccc1F | 6.8% (inactive)
63 | COc1cc(OC)nc(NC(=O)CCl)n1 | -14.2% (inactive)
64 | O=C(NCc1cccs1)C1CCN(S(=O)(=O)c2ccc3c(c2)OCCO3)CC1 | -174% (inactive)
65 | CC(=O)c1ccc(Oc2cc(C)nc(-n3nc(C)cc3C)n2)cc1 | -5% (inactive)
66 | Cc1ccc2nc(-c3ccc(SCC(=O)Nc4cc(C)on4)nc3)[nH]c2c1 | 2.6% (inactive)
67 | O=C(CN1CCN(S(=O)(=O)c2ccc(Cl)s2)CC1)NCc1ccc(Cl)cc1 | 55.1% (active)
68 | O=C(Nc1ccc(N2CCN(C(=O)c3ccccc3)CC2)c(Cl)c1)c1cccnc1 | 31.6% (inactive)
69 | FC(F)(F)c1nnc2ccc(N3CCN(c4ccccc4)CC3)nn12 | 27.4% (inactive)
70 | Cc1ccc(-c2cc(C(=O)Nc3nn[nH]n3)c3ccccc3n2)c(C)c1 | 23.9% (inactive)
71 | CCOC(=O)CSc1nc2c(c(=O)n(Cc3ccccc3Cl)c(=O)n2C)n1C | -7.5% (inactive)
72 | OC(COc1ccc2c(c1)CCC2)CN1CCN(c2cccc(Cl)c2)CC1 (stereo not drawn) | -14.4% (inactive)
73 | CCCCc1nc(NCCN)c(C#N)c2c1CSC(C)(C)C2 | 53.6% (active)
74 | COc1ccc2[nH]c3c(=O)n(Cc4ccco4)cnc3c2c1 | 26% (inactive)
75 | COc1ccc2c(CC(=O)Nc3nnc(C4CC4)s3)coc2c1 | 24.7% (inactive)

Row | SMILES | inhibition
76 | CCCCOC(=O)CNc1nnc(SCC(=O)OCC)[nH]c1=O | 1% (inactive)
77 | CCOc1ccc(S(=O)(=O)N(CC(=O)O)c2ccccc2)cc1 | 17.7% (inactive)
78 | CCOc1ccccc1C1C(C(=O)OC)=CN(C)C=C1C(=O)OC | 39.1% (inactive)
79 | CCOC(=O)C1CCN(C(=O)CSc2cc(=O)n(C)c3ccccc23)CC1 | 18.3% (inactive)
80 | CCc1ccc(CNC(=O)C2CCCN(c3nc4ccccc4o3)C2)cc1 (stereo not drawn) | 45% (inactive)
81 | Cc1cc(NC(=O)CCC(=O)N(c2cccc(F)c2)C(C(=O)NC2CCCC2)c2ccncc2)no1 (stereo not drawn) | 77.9% (active)
82 | Cc1noc(/C=C/c2ccco2)c1S(=O)(=O)N1CCC(C(=O)N2CCc3ccccc32)CC1 | 76.9% (active)
83 | CCOC(=O)N1CCC(O)(c2cc(C)c(C)cc2C)CC1 | 67.1% (active)
84 | CN1CCN(Cc2nc3c(c(=O)n(C)c(=O)n3C)n2Cc2cccc3ccccc23)CC1 | -8.7% (inactive)
85 | COc1ccc(-c2cc(C(=O)n3cnc4ccccc43)c3ccccc3n2)cc1 | 92.5% (active)
86 | OC1CN=C2Sc3ccccc3N2C1 (stereo not drawn) | -6.8% (inactive)
87 | Cc1cc(N/C=C\C(=O)c2ccc(Cl)c(Cl)c2)no1 | 7.8% (inactive)
88 | O=C(Nc1ccccc1)N(Cc1cccnc1)Cc1ccco1 | 35.5% (inactive)
89 | CCc1cc(C(c2ccccc2OC)N2CCOCC2)c(NC(=O)c2ccccc2)s1 (stereo not drawn) | 85.2% (active)
90 | O=c1c2ccccc2nc(N/N=C/c2ccccc2)n1O | -1.4% (inactive)
91 | COCCNC(=O)c1ccccc1-c1nc(-c2ccccc2Cl)no1 | 83.9% (active)
92 | Cc1oc(CC(C)C)c(CN2CCCC2)c1C(=O)O | -18.2% (inactive)
93 | COC(=O)c1nc(NC(=O)c2ccc(Cl)cc2)n[nH]1 | 7.9% (inactive)
94 | CN(C(=O)CSc1nc(C2CC2)nc2ccccc12)c1nc(-c2ccccc2)cs1 | 39.9% (inactive)
95 | CCOc1cc2[nH]c(=O)n(CCC(=O)NCc3ccc(OC)cc3)c(=O)c2cc1OCC | -2.1% (inactive)
96 | COc1ccc(C(=O)Nc2ccc(S(=O)(=O)Nc3onc(C)c3C)cc2)cc1OC | 1.2% (inactive)
97 | COc1ccc(CNC(=O)c2c(C)cc(=O)oc2C)cc1OC | 32.7% (inactive)
98 | COC(=O)c1ccc(CN(c2ccccc2OC)S(=O)(=O)c2cccs2)o1 | 94.6% (active)
